Binding signal data for one sequence are collected here from publication PMC7862700, “An all-to-all approach to the identification of sequence-specific readers for epigenetic DNA modifications on cytosine”.

Common to all, as to experiment: DAPPL (digital affinity profiling via proximity ligation, sequencing); 10 mM Tris-HCl pH 7.5, 50 mM NaCl, 1 mM DTT, 4% glycerol, room temperature, 30 min; GST-TFs on glutathione beads, 16-mer random dsDNA library, 0.1% formaldehyde crosslink after washing; high values mean tight binding
One assay deals with T1, FLI1 (Homo sapiens, UniProt Q01543 1-452).
T1 sequence: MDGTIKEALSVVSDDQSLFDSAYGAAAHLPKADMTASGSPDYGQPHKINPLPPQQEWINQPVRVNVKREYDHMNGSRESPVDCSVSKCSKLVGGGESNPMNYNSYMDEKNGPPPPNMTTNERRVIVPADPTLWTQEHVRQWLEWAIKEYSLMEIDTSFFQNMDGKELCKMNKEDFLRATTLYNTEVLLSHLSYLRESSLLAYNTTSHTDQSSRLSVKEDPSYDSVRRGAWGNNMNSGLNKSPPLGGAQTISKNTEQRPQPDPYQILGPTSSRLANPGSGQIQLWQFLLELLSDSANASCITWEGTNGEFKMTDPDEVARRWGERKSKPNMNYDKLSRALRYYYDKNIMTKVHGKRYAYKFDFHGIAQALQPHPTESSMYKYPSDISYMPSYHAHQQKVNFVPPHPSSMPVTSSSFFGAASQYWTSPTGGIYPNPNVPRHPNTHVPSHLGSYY
The note with it: protein: recombinant; tags: N-terminal GST; dsDNA, one strand shown. A digest of the protocol: (§1)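 A tag-only sample was pooled with DNA-barcoded human transcription factors that had been expressed in yeast as GST fusions and captured on glutathione beads. The pools were incubated for 30 min at room temperature with 200 nmole of a random double-stranded 16-mer DNA library in Tris/NaCl/DTT/glycerol buffer, then washed, crosslinked with 0.1% formaldehyde, proximity-ligated (BsaI/T4 ligase, 1 h, 37 °C), PCR-amplified and sequenced on an Illumina NextSeq500. Binding signal is each hexamer's read frequency for a factor divided by its frequency for the tag-only sample.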

The target of another assay is T2, ELK1 (Homo sapiens, UniProt P19419 1-428).
T2 sequence: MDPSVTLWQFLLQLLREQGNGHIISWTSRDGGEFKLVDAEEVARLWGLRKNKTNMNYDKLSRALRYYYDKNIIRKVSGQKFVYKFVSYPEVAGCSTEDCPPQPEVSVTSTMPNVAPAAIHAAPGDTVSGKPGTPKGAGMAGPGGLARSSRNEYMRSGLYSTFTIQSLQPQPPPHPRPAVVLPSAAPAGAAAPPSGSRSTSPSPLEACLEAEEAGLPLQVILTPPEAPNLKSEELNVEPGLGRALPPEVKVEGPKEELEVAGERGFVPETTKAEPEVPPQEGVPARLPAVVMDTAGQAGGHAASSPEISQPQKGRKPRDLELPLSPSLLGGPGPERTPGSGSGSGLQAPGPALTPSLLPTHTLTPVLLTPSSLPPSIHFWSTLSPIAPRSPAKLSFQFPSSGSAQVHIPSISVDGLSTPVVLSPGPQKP
Conditions: protein: recombinant; tags: N-terminal GST; dsDNA, one strand shown. The essentials:
as §1

The next assay concerns the target T3, GABPA (Homo sapiens, UniProt Q06546 1-454).
T3 sequence: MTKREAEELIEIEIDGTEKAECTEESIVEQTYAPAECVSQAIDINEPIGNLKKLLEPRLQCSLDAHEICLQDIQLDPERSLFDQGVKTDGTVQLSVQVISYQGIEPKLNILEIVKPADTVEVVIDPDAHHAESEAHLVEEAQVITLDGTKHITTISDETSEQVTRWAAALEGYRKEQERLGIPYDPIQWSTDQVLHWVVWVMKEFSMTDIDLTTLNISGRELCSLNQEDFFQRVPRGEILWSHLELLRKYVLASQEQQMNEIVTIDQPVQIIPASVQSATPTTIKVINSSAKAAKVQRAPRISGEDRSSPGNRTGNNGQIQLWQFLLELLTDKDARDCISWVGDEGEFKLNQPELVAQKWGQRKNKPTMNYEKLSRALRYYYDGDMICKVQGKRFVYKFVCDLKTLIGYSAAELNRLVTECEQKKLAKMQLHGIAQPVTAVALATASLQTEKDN
Conditions: protein: recombinant; tags: N-terminal GST; dsDNA, one strand shown. A digest of the protocol: as §1

Another assay addresses T4, ERG (Homo sapiens, UniProt P11308 1-479).
T4 sequence: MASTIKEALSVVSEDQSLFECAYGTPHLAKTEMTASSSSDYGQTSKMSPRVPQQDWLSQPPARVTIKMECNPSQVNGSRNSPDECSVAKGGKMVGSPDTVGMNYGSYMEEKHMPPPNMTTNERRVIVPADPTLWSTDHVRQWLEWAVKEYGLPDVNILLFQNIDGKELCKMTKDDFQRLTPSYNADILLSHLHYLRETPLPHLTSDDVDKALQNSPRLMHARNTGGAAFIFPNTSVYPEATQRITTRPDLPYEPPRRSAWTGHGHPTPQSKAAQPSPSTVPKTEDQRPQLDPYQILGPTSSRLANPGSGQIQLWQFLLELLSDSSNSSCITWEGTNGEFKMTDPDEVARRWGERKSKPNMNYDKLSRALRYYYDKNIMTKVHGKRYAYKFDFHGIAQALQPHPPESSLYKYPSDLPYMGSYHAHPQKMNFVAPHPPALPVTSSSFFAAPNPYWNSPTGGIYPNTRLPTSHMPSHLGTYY
The note with it: protein: recombinant; tags: N-terminal GST; dsDNA, one strand shown. A digest of the protocol: as §1

The next assay deals with ELF1 (Homo sapiens, UniProt P32519 1-619). Conditions: protein: recombinant; tags: N-terminal GST; dsDNA, one strand shown. The essentials: as §1
ELF1, sequence (P32519 whole entry): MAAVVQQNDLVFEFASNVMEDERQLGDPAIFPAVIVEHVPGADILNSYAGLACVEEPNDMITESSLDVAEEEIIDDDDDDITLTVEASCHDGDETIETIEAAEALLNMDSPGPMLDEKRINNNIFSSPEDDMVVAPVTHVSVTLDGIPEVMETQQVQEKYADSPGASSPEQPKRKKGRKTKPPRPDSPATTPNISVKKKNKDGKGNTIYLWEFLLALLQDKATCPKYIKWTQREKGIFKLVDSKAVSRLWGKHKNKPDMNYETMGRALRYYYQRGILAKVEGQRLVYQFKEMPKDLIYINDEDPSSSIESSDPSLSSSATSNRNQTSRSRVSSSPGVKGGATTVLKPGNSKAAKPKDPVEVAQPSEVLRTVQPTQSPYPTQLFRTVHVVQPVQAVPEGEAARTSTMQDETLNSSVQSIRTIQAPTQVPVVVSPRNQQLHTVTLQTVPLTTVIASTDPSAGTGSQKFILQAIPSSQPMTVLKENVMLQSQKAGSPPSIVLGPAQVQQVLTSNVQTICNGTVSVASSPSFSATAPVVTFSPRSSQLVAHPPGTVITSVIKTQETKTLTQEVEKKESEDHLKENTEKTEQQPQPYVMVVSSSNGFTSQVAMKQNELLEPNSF
For the next assay, the target named is T5, EHF (Homo sapiens, UniProt Q9NZC4 1-300).
T5 sequence: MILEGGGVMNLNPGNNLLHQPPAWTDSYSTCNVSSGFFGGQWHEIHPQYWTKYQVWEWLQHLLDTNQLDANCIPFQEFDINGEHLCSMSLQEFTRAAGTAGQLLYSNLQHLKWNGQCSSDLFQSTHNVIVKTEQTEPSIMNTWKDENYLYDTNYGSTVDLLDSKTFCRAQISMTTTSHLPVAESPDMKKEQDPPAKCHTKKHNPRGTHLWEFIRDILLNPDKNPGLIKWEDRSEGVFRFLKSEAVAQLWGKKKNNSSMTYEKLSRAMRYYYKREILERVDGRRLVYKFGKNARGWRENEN
Conditions: protein: recombinant; tags: N-terminal GST; dsDNA, one strand shown. A digest of the protocol: as §1

The target of the next assay is SPI1 (Homo sapiens, UniProt P17947 1-270). The note with it: protein: recombinant; tags: N-terminal GST; dsDNA, one strand shown. The essentials:
as §1

In another assay the target is SPIB (Homo sapiens, UniProt Q01892 1-262). Conditions: protein: recombinant; tags: N-terminal GST; dsDNA, one strand shown. A digest of the protocol: as §1
SPIB, sequence (Q01892 whole entry): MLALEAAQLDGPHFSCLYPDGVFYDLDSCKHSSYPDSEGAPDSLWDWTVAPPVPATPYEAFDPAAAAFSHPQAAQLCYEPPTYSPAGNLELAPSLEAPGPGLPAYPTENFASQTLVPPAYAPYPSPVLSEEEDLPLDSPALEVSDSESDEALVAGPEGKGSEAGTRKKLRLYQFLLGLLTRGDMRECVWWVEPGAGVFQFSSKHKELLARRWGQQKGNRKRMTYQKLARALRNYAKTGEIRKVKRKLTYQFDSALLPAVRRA
For the next assay, the target named is T6, ELK3 (Homo sapiens, UniProt P41970 1-407).
T6 sequence: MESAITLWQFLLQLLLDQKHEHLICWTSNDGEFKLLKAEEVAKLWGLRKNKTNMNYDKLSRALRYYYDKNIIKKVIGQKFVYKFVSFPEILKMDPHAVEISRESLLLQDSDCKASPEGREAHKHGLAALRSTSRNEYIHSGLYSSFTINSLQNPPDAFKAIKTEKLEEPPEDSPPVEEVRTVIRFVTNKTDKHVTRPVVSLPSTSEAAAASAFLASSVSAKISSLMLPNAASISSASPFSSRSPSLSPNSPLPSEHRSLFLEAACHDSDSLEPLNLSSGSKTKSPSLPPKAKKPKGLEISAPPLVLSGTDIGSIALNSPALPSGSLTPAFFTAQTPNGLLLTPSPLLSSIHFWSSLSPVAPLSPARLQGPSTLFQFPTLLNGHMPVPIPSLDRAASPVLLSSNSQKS
The note with it: protein: recombinant; tags: N-terminal GST; dsDNA, one strand shown. The essentials:
as §1

In the next assay the target is T7, FEV (Homo sapiens, UniProt Q99581 1-238).
T7 sequence: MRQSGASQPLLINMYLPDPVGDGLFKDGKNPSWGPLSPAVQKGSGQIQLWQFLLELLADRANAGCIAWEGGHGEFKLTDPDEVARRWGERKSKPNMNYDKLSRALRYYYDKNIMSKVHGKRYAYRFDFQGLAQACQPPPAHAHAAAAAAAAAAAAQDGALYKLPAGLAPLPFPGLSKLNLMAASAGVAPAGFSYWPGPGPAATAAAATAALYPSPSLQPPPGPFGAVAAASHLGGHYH
The note with it: protein: recombinant; tags: N-terminal GST; dsDNA, one strand shown. The essentials:
as §1

The next assay has as its target ETV5 (Homo sapiens, UniProt P41161 1-510). Conditions: protein: recombinant; tags: N-terminal GST; dsDNA, one strand shown. The essentials: as §1
The next assay concerns the target HSF1 (Homo sapiens, UniProt Q00613 1-529). Conditions: protein: recombinant; tags: N-terminal GST; chain copies: 3; dsDNA, one strand shown. A digest of the protocol:
as §1

A further assay deals with T8, SPIC (Homo sapiens, UniProt Q8N5J4 1-248).
T8 sequence: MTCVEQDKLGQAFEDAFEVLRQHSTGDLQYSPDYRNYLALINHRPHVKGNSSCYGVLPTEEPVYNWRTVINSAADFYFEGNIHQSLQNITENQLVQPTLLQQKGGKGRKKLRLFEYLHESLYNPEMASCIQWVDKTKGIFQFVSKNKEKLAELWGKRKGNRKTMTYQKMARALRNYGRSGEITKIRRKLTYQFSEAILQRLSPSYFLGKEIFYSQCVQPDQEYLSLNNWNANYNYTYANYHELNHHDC
Conditions: protein: recombinant; tags: N-terminal GST; dsDNA, one strand shown. A digest of the protocol:
as §1

The target of the next assay is ELF4 (Homo sapiens, UniProt Q99607 1-663). The note with it: protein: recombinant; tags: N-terminal GST; dsDNA, one strand shown. A digest of the protocol:
as §1

In a further assay the target is T9, ELK4 (Homo sapiens, UniProt P28324-2 1-405).
T9 sequence: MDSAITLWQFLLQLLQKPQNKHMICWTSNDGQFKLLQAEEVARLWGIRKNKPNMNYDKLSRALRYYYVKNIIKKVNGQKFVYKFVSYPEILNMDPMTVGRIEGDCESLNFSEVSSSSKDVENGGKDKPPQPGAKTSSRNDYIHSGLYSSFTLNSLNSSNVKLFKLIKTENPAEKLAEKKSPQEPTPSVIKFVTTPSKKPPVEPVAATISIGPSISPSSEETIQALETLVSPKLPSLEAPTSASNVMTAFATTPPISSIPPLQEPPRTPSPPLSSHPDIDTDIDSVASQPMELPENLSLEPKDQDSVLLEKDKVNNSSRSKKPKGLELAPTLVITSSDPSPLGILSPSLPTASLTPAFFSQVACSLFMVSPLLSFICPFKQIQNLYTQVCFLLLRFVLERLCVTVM
The note with it: protein: recombinant; tags: N-terminal GST; dsDNA, one strand shown. The essentials:
as §1

The target in a further assay is T10, ETV2 (Homo sapiens, UniProt O00321 1-342).
T10 sequence: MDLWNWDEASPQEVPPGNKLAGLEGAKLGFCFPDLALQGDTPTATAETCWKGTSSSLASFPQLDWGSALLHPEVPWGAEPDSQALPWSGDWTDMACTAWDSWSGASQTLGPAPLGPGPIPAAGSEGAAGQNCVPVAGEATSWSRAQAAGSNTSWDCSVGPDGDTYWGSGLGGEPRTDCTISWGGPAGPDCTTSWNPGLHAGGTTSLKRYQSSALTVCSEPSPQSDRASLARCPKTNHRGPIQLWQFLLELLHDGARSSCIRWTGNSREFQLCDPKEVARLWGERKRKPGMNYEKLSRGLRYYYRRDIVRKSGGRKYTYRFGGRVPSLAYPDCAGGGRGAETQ
The note with it: protein: recombinant; tags: N-terminal GST; dsDNA, one strand shown. The essentials:
as §1

In a further assay the target is T11, ELF3 (Homo sapiens, UniProt P78545 1-371).
T11 sequence: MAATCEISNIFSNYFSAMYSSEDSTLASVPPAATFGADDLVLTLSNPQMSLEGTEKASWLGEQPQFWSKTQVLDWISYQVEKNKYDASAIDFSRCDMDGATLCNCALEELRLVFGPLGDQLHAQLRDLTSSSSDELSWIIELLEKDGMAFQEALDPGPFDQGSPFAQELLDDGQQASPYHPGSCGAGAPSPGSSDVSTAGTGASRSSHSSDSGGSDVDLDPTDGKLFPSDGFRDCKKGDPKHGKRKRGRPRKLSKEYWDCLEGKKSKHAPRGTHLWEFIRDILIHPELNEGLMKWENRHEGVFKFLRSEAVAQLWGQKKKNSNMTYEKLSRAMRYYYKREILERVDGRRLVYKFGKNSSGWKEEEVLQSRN
Conditions: protein: recombinant; tags: N-terminal GST; dsDNA, one strand shown. The essentials: as §1

A further assay deals with CRX (Homo sapiens, UniProt O43186 1-299). The note with it: protein: recombinant; tags: N-terminal GST; dsDNA, one strand shown. A digest of the protocol: as §1
CRX, sequence (O43186 whole entry): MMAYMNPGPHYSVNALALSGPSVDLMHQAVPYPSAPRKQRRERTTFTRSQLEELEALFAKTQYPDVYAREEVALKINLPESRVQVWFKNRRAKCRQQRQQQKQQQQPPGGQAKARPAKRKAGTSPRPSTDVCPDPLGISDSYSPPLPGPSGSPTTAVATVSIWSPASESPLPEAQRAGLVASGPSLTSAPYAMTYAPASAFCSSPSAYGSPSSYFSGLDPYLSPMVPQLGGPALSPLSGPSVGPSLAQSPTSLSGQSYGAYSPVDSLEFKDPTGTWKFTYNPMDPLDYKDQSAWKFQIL
The target in the next assay is ETV1 (Homo sapiens, UniProt P50549 1-477). The note with it: protein: recombinant; tags: N-terminal GST; dsDNA, one strand shown. The essentials: as §1
ETV1, sequence (P50549 whole entry): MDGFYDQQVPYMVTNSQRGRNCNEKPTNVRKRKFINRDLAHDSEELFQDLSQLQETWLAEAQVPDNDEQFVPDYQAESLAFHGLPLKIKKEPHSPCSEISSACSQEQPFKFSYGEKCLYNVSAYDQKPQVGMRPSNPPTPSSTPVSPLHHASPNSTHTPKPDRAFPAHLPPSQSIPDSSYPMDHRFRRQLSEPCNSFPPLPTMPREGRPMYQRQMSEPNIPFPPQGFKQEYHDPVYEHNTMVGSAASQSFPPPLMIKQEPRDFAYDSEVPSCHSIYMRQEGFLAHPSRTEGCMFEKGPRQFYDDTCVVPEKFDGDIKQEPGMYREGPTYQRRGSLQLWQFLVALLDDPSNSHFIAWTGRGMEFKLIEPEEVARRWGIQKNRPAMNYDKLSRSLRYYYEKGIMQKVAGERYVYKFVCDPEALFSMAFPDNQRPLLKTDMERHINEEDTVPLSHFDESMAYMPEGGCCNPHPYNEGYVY

ETV5, sequence (P41161 whole entry): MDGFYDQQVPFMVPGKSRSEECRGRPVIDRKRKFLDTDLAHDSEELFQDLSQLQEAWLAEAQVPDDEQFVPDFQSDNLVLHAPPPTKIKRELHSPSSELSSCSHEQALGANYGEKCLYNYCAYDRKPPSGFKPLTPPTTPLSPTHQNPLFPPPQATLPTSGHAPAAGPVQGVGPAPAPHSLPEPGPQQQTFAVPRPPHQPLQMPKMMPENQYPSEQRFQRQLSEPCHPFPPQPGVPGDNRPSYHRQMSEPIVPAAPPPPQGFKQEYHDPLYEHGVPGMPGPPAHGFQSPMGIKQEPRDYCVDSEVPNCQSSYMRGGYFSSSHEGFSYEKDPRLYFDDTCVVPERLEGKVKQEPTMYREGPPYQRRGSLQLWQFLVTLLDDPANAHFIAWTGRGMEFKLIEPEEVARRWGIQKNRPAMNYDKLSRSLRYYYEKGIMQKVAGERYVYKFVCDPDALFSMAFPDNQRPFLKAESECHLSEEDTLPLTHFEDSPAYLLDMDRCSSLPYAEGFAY
HSF1, sequence (Q00613 whole entry): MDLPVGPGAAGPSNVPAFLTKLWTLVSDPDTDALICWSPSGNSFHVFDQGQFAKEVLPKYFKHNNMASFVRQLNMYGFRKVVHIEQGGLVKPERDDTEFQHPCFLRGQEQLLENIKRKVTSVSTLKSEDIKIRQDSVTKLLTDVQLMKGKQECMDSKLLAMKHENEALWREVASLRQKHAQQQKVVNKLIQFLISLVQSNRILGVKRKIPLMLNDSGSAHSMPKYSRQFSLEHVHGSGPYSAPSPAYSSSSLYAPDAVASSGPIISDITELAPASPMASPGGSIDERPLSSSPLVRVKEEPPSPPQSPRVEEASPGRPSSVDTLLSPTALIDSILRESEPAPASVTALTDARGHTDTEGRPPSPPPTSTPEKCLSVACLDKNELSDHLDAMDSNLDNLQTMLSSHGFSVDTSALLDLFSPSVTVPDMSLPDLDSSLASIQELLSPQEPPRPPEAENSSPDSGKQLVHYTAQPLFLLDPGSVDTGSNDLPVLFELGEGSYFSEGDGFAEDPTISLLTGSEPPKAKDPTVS
ELF4, sequence (Q99607 whole entry): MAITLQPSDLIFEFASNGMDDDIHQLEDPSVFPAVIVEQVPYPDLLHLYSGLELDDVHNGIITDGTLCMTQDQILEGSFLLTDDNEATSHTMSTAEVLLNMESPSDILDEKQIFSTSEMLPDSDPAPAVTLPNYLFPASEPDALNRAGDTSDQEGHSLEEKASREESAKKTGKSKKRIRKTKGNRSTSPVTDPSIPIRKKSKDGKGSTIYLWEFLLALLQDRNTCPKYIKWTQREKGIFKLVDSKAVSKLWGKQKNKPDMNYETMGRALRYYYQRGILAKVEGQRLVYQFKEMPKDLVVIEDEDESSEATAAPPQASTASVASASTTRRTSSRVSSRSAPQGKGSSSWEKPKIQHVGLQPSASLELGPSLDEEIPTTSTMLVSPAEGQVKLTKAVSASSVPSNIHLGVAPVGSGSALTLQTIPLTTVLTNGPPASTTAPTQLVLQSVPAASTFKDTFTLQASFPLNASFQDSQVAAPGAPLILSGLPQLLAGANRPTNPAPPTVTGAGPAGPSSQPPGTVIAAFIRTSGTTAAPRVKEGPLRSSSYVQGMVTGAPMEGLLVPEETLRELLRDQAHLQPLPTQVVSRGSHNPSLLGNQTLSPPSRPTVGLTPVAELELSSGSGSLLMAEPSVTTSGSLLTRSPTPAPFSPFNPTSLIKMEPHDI

As for CCGACT, the binding signal in the assay with FLI1 was 1.43 fold enrichment (6-mer frequency, TF over GST control); with ELK1 it was 1.6 fold enrichment (6-mer frequency, TF over GST control); in the assay with GABPA, 1.48 fold enrichment (6-mer frequency, TF over GST control); in the assay with ERG it was 1.52 fold enrichment (6-mer frequency, TF over GST control); in the assay with ELF1 it was 1.44 fold enrichment (6-mer frequency, TF over GST control); with EHF, 1.48 fold enrichment (6-mer frequency, TF over GST control). Further, the binding signal is 1.4 fold enrichment (6-mer frequency, TF over GST control) with SPI1; 1.64 fold enrichment (6-mer frequency, TF over GST control) with SPIB; 1.58 fold enrichment (6-mer frequency, TF over GST control) with ELK3; 1.52 fold enrichment (6-mer frequency, TF over GST control) with FEV; 1.44 fold enrichment (6-mer frequency, TF over GST control) with ETV5; 1.29 fold enrichment (6-mer frequency, TF over GST control) with HSF1. The binding signal was 1.53 fold enrichment (6-mer frequency, TF over GST control) in the assay with SPIC; 1.52 fold enrichment (6-mer frequency, TF over GST control) with ELF4; 1.56 fold enrichment (6-mer frequency, TF over GST control) with ELK4; 1.46 fold enrichment (6-mer frequency, TF over GST control) with ETV2; 1.55 fold enrichment (6-mer frequency, TF over GST control) with ELF3; 1.45 fold enrichment (6-mer frequency, TF over GST control) with CRX. For the same sequence, in the assay with ETV1, the binding signal is 1.6 fold enrichment (6-mer frequency, TF over GST control).
